Consider 40 compounds from PubChem BioAssay (Tox21).

Several values for one entry are separate records, joined by “and”; a condition that tells them apart may be missing. Equal entries are not always repeated. Results filed as inconclusive are left out. Unmarked numbers belong to inactive results. Activity calls are given as the source filed them. Calls come from the whole dose curve; as a rule, active = well fitted inhibition curve with a large enough effect in the repeat runs; inconclusive = weak or mixed curves; inactive = no such curve, though single readings can be large or run the other way.
% is set by controls: 0 for no effect and ±100 for the full control effect; potency is the fitted concentration of half-maximal effect.

The test deals with Cytochrome P450 2C19 (Homo sapiens) (UniProt P33261). The test can be described thus: Cytochrome P450 Family 2 Subfamily C Member 19 (CYP2C19) small molecule antagonists: luciferase reporter qHTS assay (AID 1671197). Note: nearly all actives have a fitted effect of over 65% in size. To be noted: P450-Glo CYP2C19 enzyme, luciferin luminescence, 1 h; series mostly up to 115 µM; activity change, negative = inhibition: at the top concentration. The text has this: National Center for Advancing Translational Sciences [NCATS]
Chain of Cytochrome P450 2C19 (Homo sapiens) (P33261 whole entry, looked up): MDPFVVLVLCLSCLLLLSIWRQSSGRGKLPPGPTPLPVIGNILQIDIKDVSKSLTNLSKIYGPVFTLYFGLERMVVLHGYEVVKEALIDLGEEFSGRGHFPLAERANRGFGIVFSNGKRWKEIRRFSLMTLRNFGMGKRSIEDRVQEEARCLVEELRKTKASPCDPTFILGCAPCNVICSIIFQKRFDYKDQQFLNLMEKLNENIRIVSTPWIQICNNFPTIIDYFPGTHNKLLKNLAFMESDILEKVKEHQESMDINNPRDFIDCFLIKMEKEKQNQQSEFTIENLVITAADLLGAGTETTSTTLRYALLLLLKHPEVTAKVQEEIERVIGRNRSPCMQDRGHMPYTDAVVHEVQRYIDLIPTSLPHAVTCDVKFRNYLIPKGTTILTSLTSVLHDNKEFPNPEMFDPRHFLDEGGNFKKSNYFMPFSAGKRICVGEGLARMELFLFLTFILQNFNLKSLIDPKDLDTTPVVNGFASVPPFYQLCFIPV
U.S. Environmental Protection Agency [EPA]
National Institutes of Environmental Health Sciences [NIEHS]
National Toxicology Program [NTP]
U.S. Food and Drug Administration [FDA]
Cytochrome P450 (CYP) enzymes are membrane-bound hemeproteins that play a key role in metabolism of drugs and xenobiotics. Evaluation of the effect of chemicals on CYP isozymes is useful to minimize the adverse drug reactions and toxicities in drug development process. Tox21 chemicals were tested for their effect on CYP enzyme activities by using P450-Glo (TM) screening systems (Promega Corporation, Madison, WI). These systems provide a luminescent method containing proluciferin substrates and are converted to luciferin products by CYP isozymes. The luciferin products formed are detected with a luciferin detection reagent, and the amount of light produced is proportional to CYP activity. P450-Glo (TM) CYP2C19 screening system (Catalog. No. V9880) was used to detect the compounds that interfere in CYP2C19 activity. The positive control compound used for CYP2C19 assay is ketoconazole (Sigma-Aldrich, St. Louis, MO).
Tox21 Assay Protocol Summary:
Two ul of enzyme-substrate mix was dispensed into medium binding white/solid 1536-well plates (Greiner Bio-One North America Inc., Monroe, NC) using a BioRaptr Flying Reagent Dispenser (FRD, Beckman Coulter, Brea, CA). Compounds dissolved in DMSO and positive control (ketoconazole) were transferred to the assay plates at 23 nl using a Pintool station (Wako, San Diego, CA). The assay plates were incubated at room temperature for 10 min. Then 2 ul of NADPH regeneration solution was added to each well of the assay plates using an FRD and incubated at 37C for 1 h. The reaction was stopped by adding 4 ul of detection reagent using an FRD and after 20 min incubation at room temperature the luminescence signal was measured using a ViewLux plate reader (Perkin Elmer, Shelton, CT). Data were expressed as relative luminescence units.
A general note: A reporter such as luciferase makes a cellular process visible.
As for `COc1ccc2c(c1OC)C(=O)O[C@@H]2[C@H]1c2cc3c(cc2CCN1C)OCO3`, the Potency was 3.95 µM (active). Still for that read-out and setting: in the case of `O=S1OCC2C(CO1)C1(Cl)C(Cl)=C(Cl)C2(Cl)C1(Cl)Cl` (stereo not given) it was 3.18 µM (active) and 3.56 µM (active). For `Cc1c([N+](=O)[O-])c(C)c([N+](=O)[O-])c(C(C)(C)C)c1[N+](=O)[O-]`, the “activity change, negative = inhibition” value is 6.31%. `Cc1nn(-c2cc(NS(C)(=O)=O)c(Cl)cc2Cl)c(=O)n1C(F)F`: the “activity change, negative = inhibition” value is -2.61%. `Nc1nc(N)nc(Cl)n1`: the “activity change, negative = inhibition” value was -2.73%. Turning to `O=c1[nH]c2cc(Cl)ccc2n1C1CCNCC1`, the “activity change, negative = inhibition” value is 4.33% [at 52.9 µM]. As to `N#CC(C#N)=NNc1cccc(Cl)c1`, the Potency is 79.6 µM (active). Regarding `O=C(NC(=O)c1c(F)cccc1F)Nc1ccc(Oc2ccc(C(F)(F)F)cc2Cl)cc1F`, the “activity change, negative = inhibition” value was -57.7%. As for `CCCCC(CC)COC(=O)OOC(C)(C)C` (stereo not given), the “activity change, negative = inhibition” value is -11.7%. With `CCOP(=O)(Sc1ccccc1)Sc1ccccc1`, the Potency was 8.94 µM (active). On to `O=C(O)CCCCCCNC1c2ccccc2CCc2ccccc21`, for which the “activity change, negative = inhibition” value was 1.86% [at 52.9 µM]. Turning to `O=NN(CCO)CCO`, the Potency was 78.4 µM (active). In the case of `CCn1cc[n+](C)c1` (tested in a mixture with another compound), the “activity change, negative = inhibition” value was -11.6%. Turning to `Cc1cc2c3c(c1)C(c1ccccc1)=N[C@@H](NC(=O)c1ccncc1)C(=O)N3CC2`, the Potency is 25.2 µM (active). Regarding `C=CCOC(=O)c1ccccc1N`, the Potency is 25.4 µM (active).

On to `CCCCCCCc1ccc(O)cc1`, for which the Potency is 20 µM (active). Regarding `CC(=O)C(Cl)C(=O)N(C)C` (stereo not given), the “activity change, negative = inhibition” value is 5.1%. On the same count and under the same terms, as for `Oc1cc(Cl)cc(Cl)c1`, the figure is -22.4%.

Consider `COP(=S)(OC)Oc1nc(Cl)c(Cl)cc1Cl`, for which the Potency is 79.6 µM (active).

Turning to `CN(C)c1ccc(N)cc1`, the Potency was 7.78 µM (active).

Turning to `S=C=Nc1ccccc1`, the Potency was 36.7 µM (active). The same measure, in the same setting: in the case of `CN(C)C(=S)SSC(=S)N(C)C` it was 7 µM (active) and 6.33 µM (active) and 3.09 µM (active).

Take `N#Cc1ccc(N(CC(N)=O)CC(F)(F)F)cc1C(F)(F)F`: the Potency is 79.6 µM (active). As for `Nc1c(Cl)c(Cl)c(Cl)c(Cl)c1Cl`, the “activity change, negative = inhibition” value is -25.6%. Regarding `CSC1=N[C@@](C)(c2ccccc2)C(=O)N1Nc1ccccc1`, the Potency was 1.12 µM (active). On to `Cc1ccc([N+](=O)[O-])[c]2c1[O][Hg]2`, for which the Potency was 2.19 µM (active). For the compound `CC[N+]1(CC)CCC(OC(=O)C(O)(c2ccccc2)c2ccccc2)C1` (stereo not given), the “activity change, negative = inhibition” value is -7.69% [at 52.9 µM]. In the case of `CCCCC/C=C\C/C=C\C/C=C\C/C=C\CCCC(=O)NCC(=O)O`, the “activity change, negative = inhibition” value was -12% [at 52.9 µM]. In the case of `CC1(C)[C@H](/C=C2\CCSC2=O)[C@@H]1C(=O)OCc1coc(Cc2ccccc2)c1`, the Potency is 2.24 µM (active). For `ClC(Cl)C(Cl)(Cl)Cl`, the “activity change, negative = inhibition” value is -1.04%. Consider `Clc1ccc(C2(Cn3cncn3)OCCO2)c(Cl)c1`, for which the Potency was 3.17 µM (active).

Consider `Clc1ccc(C(c2ccc(Cl)cc2)C(Cl)Cl)cc1`, for which the Potency was 181 nM (active) and 113 nM (active).

For the compound `Cc1ccc2cc3c(ccc4ccccc43)c3c2c1CC3`, the Potency is 40 µM (active). With `CC(C)(C)c1ccc(OP(=O)(Oc2ccccc2)Oc2ccccc2)cc1`, the Potency is 5.06 µM (active). The same measure, in the same setting: as for `[F][Sn]([c]1ccccc1)([c]1ccccc1)[c]1ccccc1`, the figure is 3.99 µM (active); as for `N#CSCc1ccccc1`, 71.3 µM (active). With `NC1CCC(CC2CCC(N)CC2)CC1` (stereo not given), the “activity change, negative = inhibition” value is 14.3%.

As for `Cc1c([N+](=O)[O-])cc2c(c1[N+](=O)[O-])C(C)(C)CC2(C)C`, the “activity change, negative = inhibition” value is -13.6%. In the case of `C=C(C)C(=O)[O][Sn]([CH2]CCC)([CH2]CCC)[CH2]CCC`, the Potency is 0.71 µM (active). As to `CC(C)C(Br)C(=O)NC(N)=O` (stereo not given), the “activity change, negative = inhibition” value is 22% [at 52.9 µM].
